Test results as given in PubChem BioAssay AID1159580 (chemical genetic matrix, 2015).
Screen size: about 5,500 compounds; about 2,000 (36%) were called active. Roughly 18% stayed inconclusive and do not appear here. No stated cut-off is given here; in the data, active means normalized growth mostly below about 0.91 (no sharp cut-off); inconclusive means no clear call, values can overlap the other calls; inactive means mostly above about 0.92. The list shows a part of the results.

Test: chemical genetic growth profiling, strain panel (AID 1159580);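 further: tested at 20 µM; growth read once vehicle control cultures reached saturation at 30 °C; 1 = growth at the plate median or of vehicle wells; lower values mean less growth of the strain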
Details: S. cerevisiae deletion strains, growth OD

Measured: normalized growth

COc1ccc(-c2cc(=O)c3c(O)cc(O[C@H]4O[C@H](CO[C@@H]5O[C@@H](C)[C@H](O)[C@@H](O)[C@H]5O)[C@@H](O)[C@H](O)[C@H]4O)cc3o2)cc1
inactive: locus YAL013W, strain DEP1, hits give low values 1.01 | locus YAL021C, strain ccr4, hits give low values 1 | locus YAL026C, strain drs2, hits give low values 1.03 | locus YAL030W, strain snc1, hits give low values 1 | locus YBL061C, strain skt5, hits give low values 1 | locus YBR009C, strain hhf1, hits give low values 1 | locus YBR021W, strain FUR4, hits give low values 1 | locus YBR023C, strain chs3, hits give low values 1.01 | locus YBR171W, strain sec66, hits give low values 1.01 | locus YBR229C, strain ROT2, hits give low values 1 | locus YBR231C, strain swc5, hits give low values 1.01 | locus YBR279W, strain paf1, hits give low values 1 | locus YCL011C, strain gbp2, hits give low values 1 | locus YCL016C, strain dcc1, hits give low values 0.989 | locus YCL029C, strain bik1, hits give low values 1.02 | locus YCL061C, strain MRC1, hits give low values 1.01 | locus YCL069W, strain vba3, hits give low values 0.968 | locus YCR088W, strain abp1, hits give low values 1.01 | locus YDL005C, strain med2, hits give low values 1 | locus YDL035C, strain GPR1, hits give low values 1 | locus YDL040C, strain nat1, hits give low values 1.01 | locus YDL074C, strain BRE1, hits give low values 1.03 | locus YDL101C, strain DUN1, hits give low values 1.03 | locus YDL185W, strain tfp1, hits give low values 1.02 | locus YDL192W, strain arf1, hits give low values 1.02 | locus YDR001C, strain nth1, hits give low values 0.998 | locus YDR069C, strain doa4, hits give low values 1.01 | locus YDR101C, strain arx1, hits give low values 1.01 | locus YDR137W, strain rgp1, hits give low values 1.02 | locus YDR159W, strain sac3, hits give low values 1.02 | locus YDR162C, strain NBP2, hits give low values 1.01 | locus YDR195W, strain ref2 1 | locus YDR297W, strain sur2, hits give low values 0.998 | locus YDR318W, strain mcm21, hits give low values 1.01 | locus YDR334W, strain swr1, hits give low values 1 | locus YDR335W, strain msn5, hits give low values 0.992 | locus YDR388W, hits give low values 1.02 | locus YDR392W, strain spt3, hits give low values 1 | locus YDR502C, strain sam2, hits give low values 1.02 | locus YEL003W, strain gim4, hits give low values 1.01 | locus YEL037C, strain rad23, hits give low values 1.01 | locus YEL061C, strain CIN8 (second series), hits give low values 0.995 | locus YEL061C, strain CIN8, hits give low values 1 | locus YER015W, strain faa2, hits give low values 1 | locus YER016W, strain bim1, hits give low values 1 | locus YER110C, hits give low values 1.02 | locus YER111C, strain swi4, hits give low values 1 | locus YER155C, strain BEM2 (second series), hits give low values 1.02 | locus YER155C, strain BEM2, hits give low values 1.01 | locus YER167W, strain BCK2, hits give low values 1.02 | locus YFR010W, strain ubp6, hits give low values 1.01 | locus YGL078C, strain dbp3, hits give low values 1.01 | locus YGL086W, strain mad1, hits give low values 1.03 | locus YGL167C, strain pmr1, hits give low values 0.995 | locus YGL173C, strain kem1, hits give low values 1.02 | locus YGL227W, strain vid30, hits give low values 1.01 | locus YGL240W, strain doc1, hits give low values 1.02 | locus YGL248W, strain PDE1, hits give low values 1.01 | locus YGL253W, strain hxk2, hits give low values 0.986 | locus YGR078C, strain PAC10, hits give low values 1.03 | locus YGR135W, strain pre9, hits give low values 1.01 | locus YGR229C, strain SMI1, hits give low values 1.02 | locus YGR252W, strain gcn5, hits give low values 1.04 | locus YHR013C, strain ard1, hits give low values 1.01 | locus YHR027C, strain rpn1, hits give low values 0.998 | locus YHR030C, strain SLT2, hits give low values 0.992 | locus YHR079C, strain IRE1 (second series), hits give low values 1.01 | locus YHR094C, strain hxt1, hits give low values 1.01 | locus YHR129C, strain ARP1, hits give low values 1.01 | locus YHR142W, strain chs7, hits give low values 0.983 | locus YHR200W, strain rpn10, hits give low values 1.02 | locus YIL066C, strain RNR3, hits give low values 1.01 | locus YIL073C, strain SPO22, hits give low values 1.08 | locus YIL125W, strain kgd1, hits give low values 1.02 | locus YIR030C, strain dcg1, hits give low values 1.02 | locus YJL092W, strain hpr5, hits give low values 0.997 | locus YJL095W, strain BCK1 (second series), hits give low values 1 | locus YJL095W, strain BCK1, hits give low values 1.05 | locus YJL115W, strain asf1, hits give low values 1 | locus YJL129C, strain trk1, hits give low values 1.01 | locus YJL134W, strain LCB3, hits give low values 0.994 | locus YJL154C, strain vps35, hits give low values 0.999 | locus YJL164C, strain tpk1, hits give low values 0.991 | locus YJL166W, strain qcr8, hits give low values 1 | locus YJL168C, strain set2, hits give low values 1.02 | locus YJL187C, strain SWE1 (second series), hits give low values 1.03 | locus YJL187C, strain SWE1, hits give low values 1.01 | locus YJR043C, strain POL32, hits give low values 0.972 | locus YKL009W, strain mrt4, hits give low values 1.04 | locus YKL068W, hits give low values 1.01 | locus YKL085W, strain MDH1 (second series), hits give low values 0.999 | locus YKL085W, strain MDH1, hits give low values 0.999 | locus YKL160W, strain elf1, hits give low values 0.999 | locus YKL190W, strain CNB1, hits give low values 0.994 | locus YKR001C, strain vps1, hits give low values 1.04 | locus YKR026C, strain gcn3, hits give low values 1 | locus YKR091W, strain srl3, hits give low values 1 | locus YLL001W, strain dnm1, hits give low values 0.969 | locus YLL026W, hits give low values 1 | locus YLL041C, strain sdh2, hits give low values 1.01 | locus YLR027C, strain aat2, hits give low values 0.981 | locus YLR039C, strain RIC1, hits give low values 1.06 | locus YLR058C, strain SHM2, hits give low values 1.01 | locus YLR102C, strain apc9, hits give low values 1.02 | locus YLR221C, strain rsa3, hits give low values 1.01 | locus YLR258W, strain gsy2, hits give low values 0.991 | locus YLR262C, strain YPT6 (second series), hits give low values 0.988 | locus YLR262C, strain YPT6, hits give low values 1.1 | locus YLR268W, strain sec22, hits give low values 1.05 | locus YLR320W, strain mms22, hits give low values 1.03 | locus YLR330W, strain CHS5, hits give low values 1 | locus YLR342W, strain FKS1 (second series), hits give low values 1.01 | locus YLR342W, strain FKS1, hits give low values 0.996 | locus YLR357W, strain rsc2, hits give low values 0.996 | locus YLR370C, strain arc18, hits give low values 1 | locus YLR371W, strain rom2, hits give low values 1.02 | locus YLR384C, strain iki3, hits give low values 0.99 | locus YLR418C, strain cdc73, hits give low values 0.994 | locus YML016C, strain PPZ1, hits give low values 1 | locus YML032C, strain rad52, hits give low values 0.998 | locus YML120C, strain ndi1, hits give low values 1 | locus YML124C, strain tub3, hits give low values 1.02 | locus YMR058W, strain fet3, hits give low values 1 | locus YMR078C, strain ctf18, hits give low values 1.02 | locus YMR125W, strain sto1, hits give low values 0.958 | locus YMR129W, hits give low values 0.999 | locus YMR205C, strain PFK2, hits give low values 1 | locus YMR223W, strain ubp8, hits give low values 1.01 | locus YMR231W, strain pep5, hits give low values 1 | locus YMR307W, strain GAS1, hits give low values 1.03 | locus YNL067W, strain RPL9B, hits give low values 1.04 | locus YNL071W, strain lat1, hits give low values 1.01 | locus YNL128W, strain TEP1, hits give low values 1.02 | locus YNL209W, strain ssb2, hits give low values 0.991 | locus YNL233W, strain BNI4, hits give low values 1.04 | locus YNL248C, strain rpa49, hits give low values 1.02 | locus YNL250W, strain rad50, hits give low values 1.02 | locus YNL271C, strain bni1, hits give low values 1.02 | locus YNL298W, strain CLA4, hits give low values 1.02 | locus YNL307C, strain MCK1, hits give low values 1.02 | locus YNL322C, strain KRE1 (second series), hits give low values 1 | locus YNL322C, strain KRE1, hits give low values 1 | locus YNR049C, strain mso1, hits give low values 0.991 | locus YNR052C, strain pop2, hits give low values 1.02 | locus YOL006C, strain TOP1, hits give low values 1.15 | locus YOL012C, strain htz1 1.14 | locus YOL147C, strain pex11, hits give low values 1.01 | locus YOR001W, strain rrp6, hits give low values 1.02 | locus YOR061W, strain CKA2, hits give low values 1 | locus YOR069W, strain VPS5, hits give low values 1.01 | locus YOR070C, strain gyp1, hits give low values 1.02 | locus YOR080W, strain dia2, hits give low values 0.998 | locus YOR083W, strain WHI5, hits give low values 1.01 | locus YOR106W, strain vam3, hits give low values 0.988 | locus YOR136W, strain idh2, hits give low values 1.03 | locus YOR144C, strain elg1, hits give low values 1.01 | locus YOR184W, strain ser1, hits give low values 1.01 | locus YOR265W, strain rbl2, hits give low values 0.998 | locus YOR270C, strain vph1, hits give low values 1.02 | locus YOR290C, strain snf2, hits give low values 0.985 | locus YOR316C, strain cot1, hits give low values 1.01 | locus YPL051W, strain arl3, hits give low values 1.01 | locus YPL078C, strain atp4, hits give low values 1.02 | locus YPL106C, strain sse1, hits give low values 1.01 | locus YPL240C, strain hsp82, hits give low values 0.995 | locus YPL241C, strain CIN2, hits give low values 0.993 | locus YPR119W, strain clb2, hits give low values 1.02 | locus YPR141C, strain kar3, hits give low values 1.01 | locus YPR163C, strain tif3, hits give low values 1.02 | locus YPR167C, strain met16, hits give low values 1.01 | strain wtn01, hits give low values 1.04
